According to the supplement of paper PMC11732987, “Enantioselective OTUD7B fragment discovery through chemoproteomics screening and high-throughput optimisation” (Communications Chemistry, 2025):

Experiments:
Assay in all cases: log2 ratio of Biotin-Ahx-Ub-VS probe labelling (fragment/DMSO); higher = less target engagement (more negative = stronger competition), active = hit call of the paper (q ≤ 0.05, log2 ratio ≤ -1)
Conditions in all cases: compound concentration: 200 uM; treatment time: 3 h
USP34 = USP34 (UniProt Q70CQ2)
Method in brief: (§1)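 Fragment (200 µM) or vehicle was incubated for 3 h with triplicate HEK293T lysate samples of 495 µg, which were then treated with Biotin-Ahx-Ub-VS at 0.5 µM final for 1 h. Labelled DUBs were enriched on NeutrAvidin, digested with LysC and trypsin, and analysed by diaPASEF LC-MS/MS. Values are average log2 fragment/vehicle ratios from an unpaired t-test on global-median-normalised Spectronaut label-free quantities, using proteins with ≥2 unique peptides.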

USP36 = target: T1, USP36 (UniProt Q9P275)
T1 sequence (whole entry): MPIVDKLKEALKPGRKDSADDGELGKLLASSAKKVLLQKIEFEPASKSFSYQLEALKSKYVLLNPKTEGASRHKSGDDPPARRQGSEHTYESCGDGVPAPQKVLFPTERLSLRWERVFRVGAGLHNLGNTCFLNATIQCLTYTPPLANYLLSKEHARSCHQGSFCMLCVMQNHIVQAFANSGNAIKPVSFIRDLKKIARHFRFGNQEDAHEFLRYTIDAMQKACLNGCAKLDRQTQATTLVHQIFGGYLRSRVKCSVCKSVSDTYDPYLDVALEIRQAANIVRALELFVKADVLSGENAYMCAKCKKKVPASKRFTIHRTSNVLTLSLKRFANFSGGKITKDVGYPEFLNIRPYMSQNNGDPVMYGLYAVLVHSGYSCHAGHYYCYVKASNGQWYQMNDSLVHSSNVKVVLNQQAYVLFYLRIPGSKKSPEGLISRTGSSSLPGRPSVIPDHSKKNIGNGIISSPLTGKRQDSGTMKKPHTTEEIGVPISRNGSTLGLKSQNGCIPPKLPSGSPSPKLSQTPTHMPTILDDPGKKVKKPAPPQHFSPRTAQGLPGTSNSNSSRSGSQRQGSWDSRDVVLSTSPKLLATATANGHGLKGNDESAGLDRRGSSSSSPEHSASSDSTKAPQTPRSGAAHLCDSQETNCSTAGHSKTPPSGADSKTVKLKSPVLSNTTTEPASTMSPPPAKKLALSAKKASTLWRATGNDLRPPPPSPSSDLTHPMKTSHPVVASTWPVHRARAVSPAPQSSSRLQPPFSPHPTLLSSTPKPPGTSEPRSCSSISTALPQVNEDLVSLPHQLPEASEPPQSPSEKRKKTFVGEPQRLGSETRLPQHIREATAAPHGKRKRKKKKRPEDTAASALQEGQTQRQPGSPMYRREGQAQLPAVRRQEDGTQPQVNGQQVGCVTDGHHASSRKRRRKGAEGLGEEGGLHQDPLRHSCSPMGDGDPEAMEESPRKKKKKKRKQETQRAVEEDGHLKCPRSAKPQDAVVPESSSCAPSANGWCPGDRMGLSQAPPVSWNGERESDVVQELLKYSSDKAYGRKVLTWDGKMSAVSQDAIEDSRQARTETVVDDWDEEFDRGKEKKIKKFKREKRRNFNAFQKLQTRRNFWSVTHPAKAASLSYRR
Method in brief: as §1

USP38 = target: T2, USP38 (UniProt Q8NB14)
T2 sequence (whole entry): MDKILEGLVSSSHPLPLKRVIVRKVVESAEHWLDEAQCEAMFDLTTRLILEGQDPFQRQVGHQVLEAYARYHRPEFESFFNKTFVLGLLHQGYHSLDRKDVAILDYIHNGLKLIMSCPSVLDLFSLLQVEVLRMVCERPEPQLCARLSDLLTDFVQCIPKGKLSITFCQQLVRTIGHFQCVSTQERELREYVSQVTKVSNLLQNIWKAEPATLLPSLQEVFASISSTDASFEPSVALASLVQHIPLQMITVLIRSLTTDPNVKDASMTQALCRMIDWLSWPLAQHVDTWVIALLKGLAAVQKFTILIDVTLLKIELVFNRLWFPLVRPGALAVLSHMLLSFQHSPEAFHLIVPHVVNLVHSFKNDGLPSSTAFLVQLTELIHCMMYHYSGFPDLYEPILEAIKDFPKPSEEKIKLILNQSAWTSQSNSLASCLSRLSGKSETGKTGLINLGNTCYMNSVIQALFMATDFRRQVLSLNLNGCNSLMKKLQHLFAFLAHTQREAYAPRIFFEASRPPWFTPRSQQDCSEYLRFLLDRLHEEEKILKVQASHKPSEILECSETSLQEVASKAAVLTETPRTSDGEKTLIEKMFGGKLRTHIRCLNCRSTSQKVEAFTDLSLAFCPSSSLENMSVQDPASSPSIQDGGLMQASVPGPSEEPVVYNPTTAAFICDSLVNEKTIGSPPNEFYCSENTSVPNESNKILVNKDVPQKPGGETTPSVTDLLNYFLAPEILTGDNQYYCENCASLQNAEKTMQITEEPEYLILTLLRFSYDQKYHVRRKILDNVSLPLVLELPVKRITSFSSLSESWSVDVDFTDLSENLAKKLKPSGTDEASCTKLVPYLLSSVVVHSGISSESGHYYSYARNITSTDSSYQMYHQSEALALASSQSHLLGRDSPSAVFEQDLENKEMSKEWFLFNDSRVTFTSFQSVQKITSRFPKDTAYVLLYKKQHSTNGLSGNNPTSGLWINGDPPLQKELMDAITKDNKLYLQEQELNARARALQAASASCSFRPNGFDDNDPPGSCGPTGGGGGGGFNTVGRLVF
Method in brief: as §1

USP39 = target: T3, USP39 (UniProt Q53GS9)
T3 sequence (whole entry): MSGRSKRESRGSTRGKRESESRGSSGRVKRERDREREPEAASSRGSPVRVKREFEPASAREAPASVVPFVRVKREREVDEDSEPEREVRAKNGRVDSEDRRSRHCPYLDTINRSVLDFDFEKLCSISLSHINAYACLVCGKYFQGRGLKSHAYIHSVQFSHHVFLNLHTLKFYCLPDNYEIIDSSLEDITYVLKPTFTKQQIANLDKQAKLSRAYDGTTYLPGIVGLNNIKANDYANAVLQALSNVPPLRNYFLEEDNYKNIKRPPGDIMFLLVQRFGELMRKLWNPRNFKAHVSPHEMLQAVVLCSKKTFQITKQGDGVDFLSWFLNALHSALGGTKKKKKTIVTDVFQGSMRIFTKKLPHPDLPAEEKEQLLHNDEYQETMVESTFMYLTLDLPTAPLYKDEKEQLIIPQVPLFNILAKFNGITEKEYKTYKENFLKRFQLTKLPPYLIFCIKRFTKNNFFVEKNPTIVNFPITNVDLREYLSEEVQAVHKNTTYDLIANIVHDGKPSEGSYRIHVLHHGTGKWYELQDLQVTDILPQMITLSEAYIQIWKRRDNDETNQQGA
Method in brief: as §1

USP4 = target: T4, USP4 (UniProt Q13107)
T4 sequence (whole entry): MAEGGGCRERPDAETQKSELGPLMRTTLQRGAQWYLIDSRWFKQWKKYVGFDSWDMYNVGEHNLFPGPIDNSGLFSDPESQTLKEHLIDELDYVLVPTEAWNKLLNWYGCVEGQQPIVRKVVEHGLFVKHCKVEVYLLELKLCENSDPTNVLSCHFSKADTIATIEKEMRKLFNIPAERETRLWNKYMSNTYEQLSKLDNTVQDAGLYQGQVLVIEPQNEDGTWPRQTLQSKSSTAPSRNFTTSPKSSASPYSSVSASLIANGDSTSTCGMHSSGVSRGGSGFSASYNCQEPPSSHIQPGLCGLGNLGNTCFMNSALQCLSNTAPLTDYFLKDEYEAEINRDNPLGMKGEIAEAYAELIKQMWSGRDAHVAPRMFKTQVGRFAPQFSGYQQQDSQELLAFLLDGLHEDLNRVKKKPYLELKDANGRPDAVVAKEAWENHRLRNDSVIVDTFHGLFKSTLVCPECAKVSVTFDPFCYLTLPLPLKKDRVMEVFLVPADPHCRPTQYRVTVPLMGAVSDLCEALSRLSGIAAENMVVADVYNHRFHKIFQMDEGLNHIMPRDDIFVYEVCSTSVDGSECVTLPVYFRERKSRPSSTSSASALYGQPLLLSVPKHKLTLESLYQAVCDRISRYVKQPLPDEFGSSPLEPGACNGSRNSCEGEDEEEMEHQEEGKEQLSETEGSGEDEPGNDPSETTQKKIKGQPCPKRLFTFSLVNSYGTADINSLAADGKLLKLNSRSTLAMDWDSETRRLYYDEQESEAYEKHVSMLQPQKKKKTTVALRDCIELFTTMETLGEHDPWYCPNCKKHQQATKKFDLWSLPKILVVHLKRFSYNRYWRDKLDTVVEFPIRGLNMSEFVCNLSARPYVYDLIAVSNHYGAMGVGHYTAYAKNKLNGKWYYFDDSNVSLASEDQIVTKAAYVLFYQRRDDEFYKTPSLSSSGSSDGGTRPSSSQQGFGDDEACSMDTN
Method in brief: as §1

Measured: log2 ratio of Biotin-Ahx-Ub-VS probe labelling

Sequence of USP34 (Q70CQ2 whole entry, the tested form may be a part): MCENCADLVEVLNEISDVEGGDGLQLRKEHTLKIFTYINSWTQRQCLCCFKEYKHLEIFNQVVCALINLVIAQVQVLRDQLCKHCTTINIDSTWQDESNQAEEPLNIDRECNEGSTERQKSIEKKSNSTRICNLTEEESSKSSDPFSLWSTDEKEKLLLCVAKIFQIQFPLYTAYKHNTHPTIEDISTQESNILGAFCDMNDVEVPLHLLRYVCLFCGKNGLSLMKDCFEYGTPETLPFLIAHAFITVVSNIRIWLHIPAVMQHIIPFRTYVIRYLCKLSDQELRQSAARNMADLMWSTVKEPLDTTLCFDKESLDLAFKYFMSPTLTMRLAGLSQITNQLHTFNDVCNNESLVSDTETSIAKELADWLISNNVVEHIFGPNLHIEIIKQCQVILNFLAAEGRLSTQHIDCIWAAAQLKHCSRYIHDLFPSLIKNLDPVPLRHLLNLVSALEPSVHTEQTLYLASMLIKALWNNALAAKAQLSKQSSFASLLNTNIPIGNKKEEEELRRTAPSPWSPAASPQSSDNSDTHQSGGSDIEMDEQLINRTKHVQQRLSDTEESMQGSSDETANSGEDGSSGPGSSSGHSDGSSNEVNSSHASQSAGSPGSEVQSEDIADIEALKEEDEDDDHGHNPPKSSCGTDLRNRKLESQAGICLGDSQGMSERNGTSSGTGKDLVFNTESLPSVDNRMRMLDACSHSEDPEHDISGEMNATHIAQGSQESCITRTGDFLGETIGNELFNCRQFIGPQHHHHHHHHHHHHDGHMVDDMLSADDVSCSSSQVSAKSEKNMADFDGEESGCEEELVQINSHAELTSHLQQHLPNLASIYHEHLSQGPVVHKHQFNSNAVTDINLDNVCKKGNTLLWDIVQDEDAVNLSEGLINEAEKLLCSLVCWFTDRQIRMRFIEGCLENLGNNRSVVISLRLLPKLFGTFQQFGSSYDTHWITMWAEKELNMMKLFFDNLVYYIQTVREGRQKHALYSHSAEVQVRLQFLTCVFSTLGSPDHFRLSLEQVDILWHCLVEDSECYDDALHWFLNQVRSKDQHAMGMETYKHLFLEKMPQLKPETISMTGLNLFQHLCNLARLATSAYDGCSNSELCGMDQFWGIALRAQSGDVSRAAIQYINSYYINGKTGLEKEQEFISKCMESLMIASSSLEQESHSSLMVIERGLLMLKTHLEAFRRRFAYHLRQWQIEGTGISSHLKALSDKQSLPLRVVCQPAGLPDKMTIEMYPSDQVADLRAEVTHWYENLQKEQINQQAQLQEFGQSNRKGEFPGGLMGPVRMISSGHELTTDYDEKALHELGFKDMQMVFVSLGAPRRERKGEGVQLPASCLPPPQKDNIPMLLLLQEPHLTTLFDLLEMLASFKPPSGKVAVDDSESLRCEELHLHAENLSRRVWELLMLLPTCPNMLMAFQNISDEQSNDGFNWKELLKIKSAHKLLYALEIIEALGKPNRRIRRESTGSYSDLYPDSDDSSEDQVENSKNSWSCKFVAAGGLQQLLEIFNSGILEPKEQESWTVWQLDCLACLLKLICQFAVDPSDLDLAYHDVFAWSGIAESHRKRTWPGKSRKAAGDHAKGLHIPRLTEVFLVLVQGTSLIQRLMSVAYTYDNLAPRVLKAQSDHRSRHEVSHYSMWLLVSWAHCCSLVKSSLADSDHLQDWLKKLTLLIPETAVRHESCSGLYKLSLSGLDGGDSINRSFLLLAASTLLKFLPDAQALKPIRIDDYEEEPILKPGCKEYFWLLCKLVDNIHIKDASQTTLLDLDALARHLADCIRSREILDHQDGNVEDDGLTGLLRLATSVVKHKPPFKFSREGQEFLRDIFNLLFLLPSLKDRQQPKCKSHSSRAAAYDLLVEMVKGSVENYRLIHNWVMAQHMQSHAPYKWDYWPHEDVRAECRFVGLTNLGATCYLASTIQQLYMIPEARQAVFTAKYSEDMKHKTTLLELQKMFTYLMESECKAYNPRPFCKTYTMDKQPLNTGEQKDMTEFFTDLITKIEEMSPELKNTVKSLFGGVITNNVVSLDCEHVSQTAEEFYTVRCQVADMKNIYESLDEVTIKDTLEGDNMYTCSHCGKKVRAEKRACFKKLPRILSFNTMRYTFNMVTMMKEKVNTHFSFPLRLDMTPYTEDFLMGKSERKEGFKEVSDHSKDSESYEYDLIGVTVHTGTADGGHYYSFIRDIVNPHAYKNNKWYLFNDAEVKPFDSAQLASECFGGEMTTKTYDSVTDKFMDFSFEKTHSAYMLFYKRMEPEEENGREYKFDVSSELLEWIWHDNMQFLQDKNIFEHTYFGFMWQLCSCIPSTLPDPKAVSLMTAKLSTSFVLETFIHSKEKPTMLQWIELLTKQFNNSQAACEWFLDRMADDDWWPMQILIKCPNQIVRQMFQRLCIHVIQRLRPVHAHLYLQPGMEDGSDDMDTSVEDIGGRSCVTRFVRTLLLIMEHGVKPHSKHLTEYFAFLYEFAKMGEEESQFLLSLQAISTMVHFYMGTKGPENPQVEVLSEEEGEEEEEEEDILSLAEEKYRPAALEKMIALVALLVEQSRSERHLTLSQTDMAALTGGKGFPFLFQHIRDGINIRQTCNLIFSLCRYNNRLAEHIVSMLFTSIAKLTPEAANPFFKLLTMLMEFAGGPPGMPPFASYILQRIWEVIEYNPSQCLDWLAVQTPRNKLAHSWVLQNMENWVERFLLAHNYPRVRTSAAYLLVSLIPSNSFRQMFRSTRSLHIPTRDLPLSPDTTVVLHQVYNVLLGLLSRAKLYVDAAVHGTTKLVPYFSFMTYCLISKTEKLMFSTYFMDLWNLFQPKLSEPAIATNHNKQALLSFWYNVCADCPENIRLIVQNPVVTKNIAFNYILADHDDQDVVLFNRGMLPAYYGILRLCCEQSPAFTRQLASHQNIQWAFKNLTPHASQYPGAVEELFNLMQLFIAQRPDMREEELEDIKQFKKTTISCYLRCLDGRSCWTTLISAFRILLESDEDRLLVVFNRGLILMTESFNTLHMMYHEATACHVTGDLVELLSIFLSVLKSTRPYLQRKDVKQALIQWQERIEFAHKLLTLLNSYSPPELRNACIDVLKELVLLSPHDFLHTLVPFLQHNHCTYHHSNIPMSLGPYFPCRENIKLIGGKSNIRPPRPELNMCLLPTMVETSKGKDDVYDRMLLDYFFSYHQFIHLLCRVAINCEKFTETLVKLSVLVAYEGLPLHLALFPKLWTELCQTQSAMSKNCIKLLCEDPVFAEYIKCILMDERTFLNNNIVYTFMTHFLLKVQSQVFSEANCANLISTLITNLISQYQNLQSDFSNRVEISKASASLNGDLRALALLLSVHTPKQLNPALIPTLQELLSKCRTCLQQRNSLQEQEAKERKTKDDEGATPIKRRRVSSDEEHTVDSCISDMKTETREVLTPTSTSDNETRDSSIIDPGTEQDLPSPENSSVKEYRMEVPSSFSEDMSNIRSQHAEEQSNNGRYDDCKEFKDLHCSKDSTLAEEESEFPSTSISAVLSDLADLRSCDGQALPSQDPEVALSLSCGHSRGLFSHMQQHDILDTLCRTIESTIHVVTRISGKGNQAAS

O=C(CCl)N1CCOC2(CCC2)C1
inactive: USP34 0.118 | USP36 0.102 | USP38 0.253 | USP39 0.11 | USP4 -0.266
